Compound activity: PubChem, National Center for Advancing Translational Sciences (NCATS)
ELG1 repair inh = blocks ELG1-dependent DNA repair in HEK293T cells | HEK293T ELG1-luciferase reporter, luminescence, 16 h; DNA damage induced by 5-fluorouridine | Potency, µM (doses to about 46.1 µM), without a hit: at the highest dose activity change, negative = inhibition, usual class: inhibitors | actives 2.3% (n = 330,000); note: potency is the fitted concentration of half-maximal effect; nearly all actives have a fitted effect of over 55% in size
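Quantitative HTS, concentration-response format. 2,000 cells/well co-treated with 5-fluorouridine and compound, 16 hr in 5% CO2 at 37 °C; ONE-Glo luminescence read after 30 min.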
DT40 TDP1 CPT = DT40-hTDP1 cell growth loss with CPT; chicken DT40 Tdp1-/-;hTDP1 cells + 20 nM CPT, ATP luminescence, 48 h; Potency, µM (highest dose often 46.2 µM), for inactives: at the highest dose activity change, negative = growth inhibition, most hits filed as inhibitors; actives 12% (n = 420,000); note: potency is the fitted concentration of half-maximal effect; nearly all actives have a fitted effect of over 55% in size
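Chicken DT40 Tdp1-/- cells stably complemented with human TDP1 were seeded at 400 cells/well in medium containing 20 nM camptothecin, exposed to pin-transferred compounds, and grown at 37 °C for at least 48 hr. Viability was read as ATP luminescence.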
DT40 TDP1 no CPT = qHTS for Inhibitors of human tyrosyl-DNA phosphodiesterase 1 (TDP1): qHTS in cells in absence of CPT; DT40 Tdp1-/- hTDP1 cells, no CPT, ATP luminescence, 48 h; Potency, µM (series often up to 46.2 µM), without a hit: top-dose activity change, negative = growth inhibition, hits mostly inhibitors; actives 15% (n = 420,000); AID 686978, 2013; note: potency is the fitted concentration of half-maximal effect; nearly all actives have a fitted effect of over 55% in size
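Chicken DT40 Tdp1-/- cells complemented with human TDP1, screened without camptothecin (DMSO vehicle only), 400 cells/well. Compounds pin-transferred, cells incubated at 37 °C for at least 48 hr. Growth read as ATP-dependent luminescence (CellTiter-Glo, 30 min at RT).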
VP16 counter = counter-screen for ROR gamma inhibitors: Gal4-VP16 reporter. Drosophila S2 Gal4-VP16 UAS-luciferase, luminescence, 20 h. Potency, µM (series often up to 53.6 µM), without a hit: at the top dose activity, negative = inhibition, usual class: inhibitors. actives 3.5% (n = 310,000). AID 2546;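 note: Gal4-VP16 expression switched on by copper sulfate through the metallothionein promoter; potency is the fitted concentration of half-maximal effect; nearly all actives have a fitted effect of over 50% in size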
RORg inh = ROR gamma (mouse) transcription inhibition; Drosophila S2 Gal4-RORgamma UAS-luciferase reporter, 20 h; actives 5.4% (n = 310,000); Potency, µM (titrated, usually from 53.6 µM), for the others: at the highest dose activity change, negative = inhibition, hits mostly inhibitors; P51450; note: potency is the fitted concentration of half-maximal effect; nearly all actives have a fitted effect of over 60% in size
Target sequence (P51450 whole entry, looked up, the tested form may be a part): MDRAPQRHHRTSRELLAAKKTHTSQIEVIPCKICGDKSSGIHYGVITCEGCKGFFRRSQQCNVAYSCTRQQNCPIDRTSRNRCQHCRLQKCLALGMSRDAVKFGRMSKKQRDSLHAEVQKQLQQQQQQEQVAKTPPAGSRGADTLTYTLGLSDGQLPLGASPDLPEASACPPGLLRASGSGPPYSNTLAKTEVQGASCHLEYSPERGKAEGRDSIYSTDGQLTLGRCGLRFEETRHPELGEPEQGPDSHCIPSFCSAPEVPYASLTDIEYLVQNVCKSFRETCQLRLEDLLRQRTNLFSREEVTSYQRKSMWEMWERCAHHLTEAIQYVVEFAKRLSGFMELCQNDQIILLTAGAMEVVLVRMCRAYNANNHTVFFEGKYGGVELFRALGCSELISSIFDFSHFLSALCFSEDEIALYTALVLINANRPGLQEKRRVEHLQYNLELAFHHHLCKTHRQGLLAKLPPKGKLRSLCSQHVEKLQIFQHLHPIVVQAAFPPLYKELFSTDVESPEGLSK
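Luciferase reporter read in Schneider cells carrying Gal4-RORγ (mouse) and UAS-Photinus luciferase; cells given compound 1 h before 700 uM copper sulfate induction, then incubated 20 h at ambient temperature.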
IL-1B inflam inh = blocks inflammasome-driven IL-1 beta release; THP-1 LPS/ATP IL-1B secretion, AlphaLISA, 16 h; stronger effect = lower value; activity change, % at 57.5 µM; actives 4.7% (n = 360,000); AID 743279; in the data active = activity change below about -50%; inconclusive = mostly about -30% to -49%
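Secreted IL-1B measured by AlphaLISA bead assay after 16 h compound exposure of THP-1 cells; compounds (final up to 57.5 uM) added 1 h before LPS (250 ng/mL) and ATP (1.25 mM) stimulation; lower signal means less secretion.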
Active calls of the source: *; u = inconclusive; x = not tested or not shown; [ ] = remark or other dose. Sampled rows, rich in hits. Any-hit rate of the full collection: about 21%. Unless noted, calls come from the whole dose curve; as a rule, active = well fitted curve in the direction sought with a large enough effect; inconclusive = small, poorly fitted or top-dose-only effect, or another doubt; inactive = no such curve, though single readings can be large; an effect the other way counts as inactive or inconclusive. % is set by controls: 0 for no effect and ±100 for the full control effect.

SMILES	ELG1 repair inh	DT40 TDP1 CPT	DT40 TDP1 no CPT	VP16 counter	RORg inh	IL-1B inflam inh
CCOC(=O)C1CCCN(c2ncnc3c2nnn3C)C1 (stereo not given)	x	-21.0%	-22.7%	x	x	x
O=C(C1CCOC1)N1CCOc2ccc(CN3CCC(Oc4cccnc4)CC3)cc2C1 (stereo not given)	x	-13.2%[9.04 µM]	-10.5%	x	x	x
COc1ccc(N2CC(NC(=O)COc3cccc(C)c3)CC2=O)cc1OC (stereo not given)	x	-27.7%	20.6µM*	x	x	x
COc1ccc(CCNC(=O)C2CCN(Cc3nc(-c4ccc(OC)c(OC)c4)oc3C)CC2)cc1OC	x	1.8%	u	x	x	x
CCc1ccc(NC(=O)Cn2nc(C(=O)O)c3ccccc3c2=O)cc1	5.1%	-12.8%	-9.4%	5.3%	8.5%	0.0
COc1ccc(OC)c(NC(=S)N2CCN(c3ccccn3)CC2)c1	1.5%	2.5%	-21.4%	4.6%	-18.0%	-12.1
COc1ccc(OC2C(=O)N(Cc3ccc4c(c3)OCO4)C2c2sccc2C)cc1 (stereo not given)	u	u	u	-16.1%	u	u
CCC(=O)c1cc2c(C)cc(=O)oc2c(C)c1OC	2.2%	8.4%	-7.8%	-2.2%	-7.6%	-0.4
N#C/C(=C\c1cc2c(cc1Br)OCO2)C(=O)NCC1CCCO1 (stereo not given)	u	u	u	u	-20.4%	-77.5*
Cc1cccc(C)c1NC(=O)CN1CCc2ccccc2C1	x	10.3µM*	16.4µM*	x	x	8.0
CCCCCc1ccc(OCCC[n+]2ccccc2)c(CCCCC)c1	u	0.651µM*	1.03µM*	-15.0%	10.3%	-93.6*
COC(=O)CN1C(=O)C(C)(C)c2cc(S(=O)(=O)NCc3ccc(Cl)cc3)ccc21	x	u	-6.4%	x	x	x
Cc1ccc(NC(=O)c2sc3nc(CCl)[nH]c(=O)c3c2C)c(C)c1	u	14.6µM*	14.6µM*	u	2.4%	-86.8*
Cc1ccc(C(=O)OC(C(=O)Nc2ccc(Cl)cc2C(F)(F)F)c2ccccc2)cc1 (stereo not given)	-7.8%	u	23.1µM*	-1.9%	0.9%	14.2
O=C(NC(=S)NN1CCCCC1c1cccnc1)c1ccc(Cl)cc1Cl (stereo not given)	6.2%	u	25.9µM*	4.47µM*	1.58µM*	-14.9
Clc1ccc2ncnc(NCc3ccc4c(c3)OCO4)c2c1	x	3.16µM*	2.51µM*	7.94µM*	u	x
CN1CCC(CC(C(=O)N2CCCC2)(c2ccccc2)c2ccccc2)C1 (stereo not given)	x	23.1µM*	u	x	x	-18.1
NC(=O)c1ccc(NC(=O)COC(=O)c2cc3c(s2)CCC3)cc1	9.4%	u	-23.3%	x	x	14.7
CCOc1cc(/C=N/NC(N)=S)cc(Br)c1OCc1ccccc1C	-2.6%	5.8µM*	16.4µM*	2.51µM*	0.794µM*	68.4
CS(=O)(=O)Nc1cccc(-c2cc(Nc3ccccc3)ncn2)c1	x	u	u	2.8%	u	x
O=C(COc1cccc(Br)c1)N/N=C1\CCCc2ccccc21	u	-8.3%	-8.6%	-4.5%	-0.9%	3.9
COc1ccc(CNCCS(=O)(=O)NN2CCOCC2)cc1	19.1%	-2.9%	-5.1%	x	x	8.4
Cc1c(CN2CCN(CC(C)C)C(CCO)C2)[nH]c2ccc(Cl)cc12 (stereo not given)	-21.6%	-3.5%	u	8.5%	6.1%	-13.7
CCc1ccc(NC(=O)CN2C(C(=O)OC)=C(c3ccccc3)c3ccccc3S2(=O)=O)cc1	x	0.2%	-28.6%	x	x	x
O=C(CSc1nc(-c2cccs2)cc(C(F)(F)F)n1)NCc1ccccc1	-16.6%	u	23.1µM*	5.7%	-31.2%	-3.3
SMILES	ELG1 repair inh	DT40 TDP1 CPT	DT40 TDP1 no CPT	VP16 counter	RORg inh	IL-1B inflam inh
COc1cccc(/C=N/NC(N)=S)c1OCc1ccccc1Cl	-21.5%	2.91µM*	4.11µM*	3.98µM*	3.16µM*	-14.3
COc1ccc(C(=O)NC23CC4CC(CC(C4)C2)C3)cc1	u	-2.5%	-10.0%	5.7%	9.3%	2.0
CC(=O)c1ccc(OCCCC(=O)NNC(=O)c2ccccn2)cc1	-3.1%	u	14.6µM*	x	x	138.2
C=C(C)Cn1c(=O)c2c(nc3n2CCN3c2ccc(CC)cc2)n(C)c1=O	x	-28.4%	u	x	x	x
COc1cc2c(cc1NC(=O)C(C)Oc1ccccc1)oc1ccccc12 (stereo not given)	x	14.6µM*	u	x	x	x
COc1ccc(/C=C/C(=O)Nc2ccc(Cl)c(Cl)c2)cc1OC	x	u	20.6µM*	x	x	x
Cc1cccc(C)c1NC(=S)N/N=C/c1ccc(C(=O)O)cc1	10.4%	10.5%	-11.1%	-0.9%	-28.6%	13.9
CC1Cc2cc(S(=O)(=O)N3CCC(C(=O)N(C)Cc4ccco4)CC3)ccc2N1C(=O)C1CCC1 (stereo not given)	u	u	u	15.2%	28.9%	-7.0
COc1ccccc1C(=O)COC(=O)CN1C(=O)C2CC=CCC2C1=O (stereo not given)	u	12.7%	-3.5%	x	x	10.6
COc1ccccc1NC(CC(=O)c1ccccc1)C(=O)OCC(=O)c1ccc(C)c(C)c1 (stereo not given)	u	10.3µM*	16.4µM*	u	3.4%	4.9
Cc1ccccc1-c1nc(NC2CC2)c2ccccc2n1	x	u	-27.2%	-5.8%	29.5%	x
Cc1ccc(C)c(NS(=O)(=O)c2cc3c4c(c2)CC(=O)N4CCC3)c1	0.0%	u	-1.7%	5.4%	4.9%	-13.2
